From PubChem BioAssay
An excerpt weighted towards active compounds, which were near 10% of everything screened.
MCF10A rereplic – induces DNA re-replication in MCF 10a normal breast cells | Potency, µM (titrated, usually from 46.1 µM), actives largely listed as activators | actives 2.9% (n = 350,000) | MCF 10A DNA re-replication, Hoechst nuclear intensity, 48 h | AID 624296; note: nearly all actives have a fitted effect of over 50% in size
KB-V1 cytotox – KB-V1 MDR subline cytotoxicity. KB-V1 MDR cells viability, CellTiter-Glo, 72 h. Potency, µM (highest dose often 46.1 µM), usual class: cytotoxic. actives 3.4% (n = 400,000); note: nearly all actives have a fitted effect of over 60% in size
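Cytotoxicity toward P-gp-expressing KB-V1 cells was determined as loss of CellTiter-Glo luminescence after 72 h at 37 degrees C. Compounds were tested in quantitative HTS format across a concentration range, with curves fitted to normalized data.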
KB-3-1 cytotox – KB-3-1 parental cell cytotoxicity; AID 1347075; KB-3-1 viability, CellTiter-Glo ATP luminescence, 72 h; actives 1.4% (n = 400,000); Potency, µM (top dose mostly 46.1 µM), actives largely listed as cytotoxic; note: nearly all actives have a fitted effect of over 60% in size
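KB-3-1 parental drug-naive adenocarcinoma cells in DMEM/10% FBS, incubated 72 h at 37 C with pin-transferred compounds across a concentration series. Viability by CellTiter-Glo luminescence; concentration-response curves fitted after normalization.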
SW480 rereplic – induces DNA re-replication in SW480 colon adenocarcinoma cells; SW480 DNA re-replication, Hoechst DNA content imaging, 48 h; Potency, µM (series often up to 46.1 µM), hits mostly activators; actives 1.8% (n = 340,000); note: nearly all actives have a fitted effect of over 55% in size
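Quantitative HTS format with DMSO vehicle controls; 48 hr drug incubation at 37 C, then 40 min Hoechst staining and scanning imager measurement at 405 nm excitation.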
VP16 counter – counter-screen for ROR gamma inhibitors: Gal4-VP16 reporter. Drosophila S2 Gal4-VP16 UAS-luciferase, luminescence, 20 h. Potency, µM (titrated, usually from 53.6 µM), most hits filed as inhibitors. actives 3.5% (n = 310,000). AID 2546;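 note: Gal4-VP16 expression switched on by copper sulfate through the metallothionein promoter; nearly all actives have a fitted effect of over 50% in size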
RORgamma inh – ROR gamma (mouse) transcription inhibition; actives 5.4% (n = 310,000); Potency, µM (highest dose often 53.6 µM), actives largely listed as inhibitors; P51450; AID 2551; Drosophila S2 Gal4-RORgamma UAS-luciferase reporter, 20 h; note: nearly all actives have a fitted effect of over 60% in size
Target sequence (P51450 whole entry, looked up, the tested form may be a part): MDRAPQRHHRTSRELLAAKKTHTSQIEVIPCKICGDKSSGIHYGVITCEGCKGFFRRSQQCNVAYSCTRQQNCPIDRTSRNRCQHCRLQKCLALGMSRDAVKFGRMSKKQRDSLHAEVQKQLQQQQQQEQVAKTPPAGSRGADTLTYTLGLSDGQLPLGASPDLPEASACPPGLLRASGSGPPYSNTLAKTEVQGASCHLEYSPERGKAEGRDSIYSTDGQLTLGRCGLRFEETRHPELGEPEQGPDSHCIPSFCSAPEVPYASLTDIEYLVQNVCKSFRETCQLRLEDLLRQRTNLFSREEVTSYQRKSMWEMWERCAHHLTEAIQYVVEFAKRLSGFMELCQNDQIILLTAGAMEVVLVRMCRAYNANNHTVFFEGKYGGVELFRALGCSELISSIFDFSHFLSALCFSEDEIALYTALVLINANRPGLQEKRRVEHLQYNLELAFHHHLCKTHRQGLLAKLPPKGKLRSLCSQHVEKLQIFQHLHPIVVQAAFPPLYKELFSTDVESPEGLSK
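Luciferase reporter read in Schneider cells carrying Gal4-RORγ (mouse) and UAS-Photinus luciferase; cells given compound 1 h before 700 uM copper sulfate induction, then incubated 20 h at ambient temperature.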
A number is an active result; - = inactive; ? = inconclusive; . = no result given; ! = not confirmed by another sample; [ ] = remark or other dose. Calls come from the whole dose curve; as a rule, active = well fitted curve in the direction sought with a large enough effect; inconclusive = small, poorly fitted or top-dose-only effect, or another doubt; inactive = no such curve, though single readings can be large; an effect the other way counts as inactive or inconclusive.

SMILES	MCF10A rereplic	KB-V1 cytotox	KB-3-1 cytotox	SW480 rereplic	VP16 counter	RORgamma inh
O=C(NNCS(=O)(=O)O)c1ccncc1	-	.	.	-	-	-
COc1ccc(Oc2nc(-c3ccncc3)nc3ccccc23)cc1	-	-	-	-[9.22 µM]	-	-
O=C1NC(c2ccccc2O)Nc2ccccc21 (stereo unspecified)	-	-	-	-	-	-
O=C(CCC(=O)c1cccs1)c1cccs1	-	-	-	-	-	?
COc1ccc(O)c(CNn2c(-c3ccc(Br)cc3)nc3ccccc3c2=O)c1	-	?	-	-	-	-
O=C(Cn1c(=S)[nH]c2ccccc2c1=O)NCCc1ccccc1	-	-	-	-	-	-
COc1ccc(-c2ccc(C#N)c(SCC(=O)Nc3sc4c(c3C#N)CCC4)n2)cc1	?	-	-	3.26µM	-	-
Cc1cc(-c2ccc(S(=O)(=O)Nc3ccccc3F)s2)on1	.	-	-	.	.	.
CCOC1=C2[C@H](c3ccccc3)N(S(=O)(=O)c3ccc(C)cc3)[C@H](C(C)C)[C@H]2n2c(=O)n(-c3ccccc3)c(=O)n2C1	.	-	-	.	.	.
COc1ccc(COC(=O)NC2CCN(S(=O)(=O)c3ccc(OC)cc3)CC2)cc1	-	7.31µM	-	-	-	-
COc1ccc(/C=C/c2ccc3ccccc3[n+]2C)cc1OC	-	-	10.3µM!	-	-	-
O=[N+]([O-])c1ccccc1/C=N/Nc1nc(N2CCCC2)nc(N2CCCC2)n1	-	?	-	-	-	13µM
CCOC(=O)c1cnc2c(ccc3ccccc32)c1Nc1ccc(OC)c(OC)c1	.	?	7.31µM	.	.	.
COc1ccccc1CNC(=O)c1ccc2c(c1)CCN2S(=O)(=O)c1ccc(Cl)cc1	.	-	-	.	.	.
CCN(CC)CCNC(=O)c1ccc(NC(=O)Cc2ccccc2F)cc1	?	-	-	-	-	-
COc1ccc(N/C=C/C(=O)c2ccc(OC)c(OC)c2)cc1	21µM	?	-	-	-	-
CN(Cc1ccccc1)S(=O)(=O)c1ccc(NC(=S)NC(=O)C2CCCCC2)cc1	23µM	?	?	?	7.9µM	8.9µM
CCCCCCCCCCCCCCC[C@H](O)[C@@H](N)CO	.	.	.	.	-	-
Cc1cc(C)cc(-n2c(C)cc(C(=S)N3CCOCC3)c2C)c1	-	-	-	-	16µM	3.2µM
Nc1nnc(CCS(=O)(=O)c2cc(Cl)ccc2Cl)s1	-	-	-	-[9.22 µM]	-	-
N#Cc1c2n(c3c(=S)nc[nH]c13)CCCCC2	?	-	?	-	17.8µM	3.55µM
OC[C@H](O)[C@H](O)[C@@H](O)[C@@H](O)[C@@H]1SC(c2ccccc2)=NN1c1ccccc1	?	-	-	?	-	8.91µM
OCC1(Cc2cccc(C(F)(F)F)c2)CCN(Cc2cc3ccccc3o2)CC1	23µM	?	?	?	-	-
COc1ccc(-c2cc(-c3ccccc3)nc(N)n2)c(O)c1	-	20.6µM	?	-	.	.
CCOc1ccccc1NC(=O)Cn1cc(C(=O)c2ccc(Cl)cc2)c(=O)c2ccc(C)nc21	.	-	-	.	.	.
SMILES	MCF10A rereplic	KB-V1 cytotox	KB-3-1 cytotox	SW480 rereplic	VP16 counter	RORgamma inh
COCCNC(=O)Cc1c(C)c2c(cc(C)c3c(C(C)(C)C)coc32)oc1=O	5.8µM	?	?	16.4µM	?	-
Cc1cc(N/N=C2/CCCc3ccccc32)nc2ccccc12	?	?	?	-	11.2µM	2µM
CCCCN1C(=O)c2ccc(C(=O)Nc3ccc(C)c(S(=O)(=O)N(C)C)c3)cc2C1=O	-	11.6µM	?	-	?	?
CCN=C1S/C(=C\c2cc(OCC)c(O)cc2Br)C(=O)N1CC	18.4µM	-	?	?	-	?
CS(=O)(=O)c1ccccc1-c1nnc(NC(=O)Cc2ccccc2)o1	-	-	-	-	?	11µM
CC(=O)c1cccc(-c2csc3ncnc(Sc4nnnn4C)c23)c1	.	-	-	.	.	.
CC1Cc2ccccc2N1S(=O)(=O)c1ccc2c(c1)n(C)c(=O)c(=O)n2C (stereo unspecified)	-	16µM	-	-	.	-[0.365 µM]
S=c1[nH]c(-c2ccccc2)cn1/N=C/c1ccc(Br)cc1	-	-	-	-	7.08µM	0.398µM
COc1ccc(N(CC(=O)NCCSCc2ccc(C)cc2)S(=O)(=O)c2ccccc2)cc1	?	6.51µM	?	-	-	-
Fc1ccc(-n2nnnc2-c2cnc(-c3cccs3)nc2C(F)(F)F)cc1	15µM	23µM	?	?	?	-
COc1cc(CO)ccc1OCC(=O)N1CCc2ccccc21	-	-	-	-	?	2.5µM
COc1cc2c(cc1OC)C(COc1ccccc1OC)N(C(=O)c1ccc(S(=O)(=O)N3CCCC3)cc1)CC2 (stereo unspecified)	.	-	-	.	.	.
CC1=NN(C(=O)c2ccccc2F)C(O)(c2ccc(Cl)cc2)C1 (stereo unspecified)	?	-	-	-	6.3µM	5.6µM
CC(=O)NC(c1ccccc1)c1nc(-c2cc3ccccc3o2)cs1 (stereo unspecified)	.	-	-	.	.	.
CC(C)C[C@H]1CN(CCCC[C@H]2CNC(=O)C(=O)N2CCc2ccccc2)C(=O)C(=O)N1CCC1CCCCC1	.	-	-	.	.	.
O=[N+]([O-])c1ccc(N/N=C\c2cccn2-c2ccccc2)nc1	15µM	?	?	?	?	2.5µM
Cc1ccc(Cl)cc1NC(=O)c1ccc2nc(CCc3ccccc3)oc2c1	.	-	-	.	.	.
CC(C)C(=O)Nc1nc(-c2ccc(S(=O)(=O)N3CCOCC3)cc2)cs1	?	.	.	-	-	-
COc1c(C)cc(Br)cc1C(=O)Nc1ccccc1N1CCN(C(=O)c2ccccc2)CC1	-	23µM	?	-	-	-
Cc1ccccc1NC1=C(Cl)C(=O)OC1OC(=O)c1ccco1 (stereo unspecified)	-	-	-	-	-	10µM
COc1ccc(-c2nsc3c(N4CCCCC4)ncnc23)cc1	-	-	-	-	?	1.1µM
COc1ccc(NC(=O)N(C2CCCCC2)C2CCN(C(C)C)CC2)c(OC)c1	-	14.6µM	-	-	-	-
C=Cc1ccc(Cn2c(C)c(CNCc3cccc(Br)c3)c(C(=O)O)c2C)cc1	.	-	-	.	.	.
CCC1CCc2nc3sc(C(=O)Nc4ccc(C)cc4C)c(N)c3cc2C1 (stereo unspecified)	.	?	-	.	.	.
O=Cc1ccc(N2CCCC2)c(F)c1	?	-	-	-	-	-
CCc1ccc(NC(=O)Cn2cc(S(=O)(=O)N3CCCC3)c(S(=O)(=O)N3CCCC3)c2)cc1	.	-	-	.	.	.
CC(=O)N(O)[C@@H]1c2cc(C#N)ccc2OC(C)(C)[C@H]1O	.	.	.	.	-	-
CC1(C)Cc2c(sc3nc(-c4cccs4)n(N)c(=O)c23)CO1	?	8.2µM	-	?	16µM	?
O=C(COc1ccc(Cl)cc1Cl)N(c1ccccn1)C1CCCCC1	?	-	?	-	-	-
